Measurements taken from PubChem BioAssay (NCATS).
The source made the active and inactive calls. Calls come from the whole dose curve; as a rule, active = well fitted curve in the direction sought with a large enough effect; inactive = no such curve, though single readings can be large or run the other way.

target: Alpha-galactosidase (Coffea arabica) (UniProt Q42656); experiment: Counterscreen for Glucocerebrosidase Inhibitors: qHTS Assay for Coffee Bean alpha-Galactosidase at pH 5.9 (AID 998); details: coffee bean alpha-galactosidase enzyme assay; series mostly up to 76.9 µM
Sequence (Q42656 whole entry, looked up): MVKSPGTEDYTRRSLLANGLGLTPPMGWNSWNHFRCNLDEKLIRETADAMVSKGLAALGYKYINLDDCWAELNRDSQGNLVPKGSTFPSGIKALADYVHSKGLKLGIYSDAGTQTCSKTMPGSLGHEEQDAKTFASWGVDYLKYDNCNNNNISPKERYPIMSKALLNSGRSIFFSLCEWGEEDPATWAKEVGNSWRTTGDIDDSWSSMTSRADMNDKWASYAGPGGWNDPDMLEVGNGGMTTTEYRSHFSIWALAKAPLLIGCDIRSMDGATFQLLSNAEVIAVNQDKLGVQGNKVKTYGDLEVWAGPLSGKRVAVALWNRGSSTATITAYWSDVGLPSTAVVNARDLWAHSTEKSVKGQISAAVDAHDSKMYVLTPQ
Text: NIH Chemical Genomics Center [NCGC]
NIH Molecular Libraries Screening Centers Network [MLSCN]
PI Name: Zheng, Wei [NIH]
Alpha-galactosidase is a homodimeric glycoprotein that hydrolyzes the terminal alpha-galactosyl moieties from glycolipids and glycoproteins. Deficiency of this enzyme results in Fabry Disease with progressive accumulation of globotriaosylceramide and other glycosphingolipids in vascular endothelial cells that causes renal failure, myocardial infarction and stroke, and premature death in patients. It has reported that the improper folding and trafficking of alpha-galactosidase resulted from the genetic mutations may account for a significant numbers of Fabry patients. […] We optimized this coffee bean alpha-galactosidase assay in 1536-well plate format as a counter-screen assay for identifying the selective small molecule inhibitors of other lysosomal enzymes.
NCGC Assay Protocol Summary:
This is a fluorogenic enzyme assay with 4-Methylumbelliferyl alpha-D-galactopyranoside as the substrate and green coffee bean […] (from Sigma-Aldrich) as the enzyme preparation. Upon the hydrolysis of this fluorogenic substrate, the resulting product, […]. 4-Methyllumbelliferone, can be excited at 365 nm and emits at 440 nm which can be detected by a standard fluorescence plate reader. Data were normalized to the controls for basal activity (without enzyme) and 100% activity (with enzyme). In the AC50 values were determined from concentration-response data modeled with the standard Hill equation.
Assay buffer: 50 mM citric acid, 0.005% Tween-20, pH 5.9. (pH 5.9 is an optimal condition for this enzyme assay.)
1536-well assay protocol for the coffee bean alpha-galactosidase:
(1) Add 2 ul/well of enzyme (2 nM final)
(2) Add 23 nL compounds in DMSO solution. The final titration was 0.7 nM to 77 uM.
(3) Add 1 ul of substrate (80 uM final)
(4) Incubate at room temperature for 20 min.
(5) Add 2 ul stop solution (1M NaOH and 1M Glycine mixture, pH 10)
(6) Detect the assay plate in a ViewLux plate reader (PerkinElmer) with Ex=365 nm and Em=440nm.
Keywords: Alpha-galactosidase, Fabry Disease, pharmacological chaperone, chaperone therapy, high throughput screening, alpha-galactosidase inhibitor, MLSMR, MLSCN, NIH Roadmap, qHTS and NCGC

Compound | outcome
Cc1sc2ccccc2c1CC1=NCCN1 | inactive
CCS(=O)(=O)Nc1cccc(C(=C2CCCCC2)c2cnc[nH]2)c1 | inactive
C[C@@H]1O[C@H](C[N+](C)(C)C)CS1 | inactive
CN(N=O)c1cc(O)ccc1O | inactive
c1ccc2cc(CC3=NCCN3)ccc2c1 | inactive
N[C@@H](Cn1oc(=O)[nH]c1=O)C(=O)O | inactive
CCCN(CCC)CCc1ccc(O)c(O)c1 | inactive
CN1CCc2cc(O)cc3c2[C@H]1Cc1ccc(O)c(O)c1-3 | inactive
NNC(N)=O | inactive
Clc1cc(I)cc(Cl)c1NC1=NCCN1 | inactive
OCc1cnc[nH]1 | inactive
COc1ccc2c(c1)/C(=C/c1cnc[nH]1)C(=O)N2 | inactive
N#CCCN | inactive
CC(=O)NBr | inactive
CP(=O)(O)C1=CCNCC1 | inactive
c1ccc2c(c1)[I+]c1ccccc1-2 | inactive
C[N+]1(C)CCC(OC(=O)C(c2ccccc2)c2ccccc2)CC1 | inactive
CNC(=O)OCC[N+](C)(C)C | inactive
Cc1[nH]c2ccc(O)cc2c1CCN | inactive
CCCN1CCc2cc(O)cc3c2[C@H]1Cc1ccc(O)c(O)c1-3 | inactive

Compound | outcome
CC(C)(C)c1cc(C=C(C#N)C#N)cc(C(C)(C)C)c1O | inactive
NCCc1ccc(S(=O)(=O)F)cc1 | inactive
NC(=O)COc1c(F)cc(SCCNS(=O)(=O)c2ccccc2)cc1F | inactive
C[C@H](N)CN1CCc2ccc(Br)cc21 | inactive
NC(N)=NOCC[C@H](N)C(=O)O | inactive
C[N+]1(C)[C@@H]2CC[C@H]1CC(OC(=O)c1c[nH]c3ccccc13)C2 (stereo not given in full) | inactive
C[N+]1(C)CCN(c2ccccc2)CC1 | inactive
O=[N+]([O-])c1cc(O)c(O)c([N+](=O)[O-])c1 | inactive
CC(C)NP(=O)(NC(C)C)OP(=O)(NC(C)C)NC(C)C | inactive
O=S1(=O)N(CCN2CC=C(c3c[nH]c4cc(F)ccc34)CC2)c2cccc3c2N1CCC3 | inactive
COc1ccc2[nH]cc(CCN)c2c1 | inactive
c1ccc2c(N3CCNCC3)cccc2c1 | inactive
Clc1ccc(N2C[C@H]3CC[C@@H](C2)N3)nn1 | inactive
N#CC(C#N)=Cc1cc(O)c(O)c(O)c1 | inactive
CN(N=O)c1ccc(O)c(O)c1 | inactive
O=P(O)(O)C(Cl)(Cl)P(=O)(O)O | inactive
CCCn1c(C)c(C(=O)c2ccc3ccccc3c2)c2ccccc21 | inactive
CN1CCC(c2c[nH]c3ccc(O)cc23)CC1 | inactive
CCCN(CCC)C1Cc2cc(OC)c(OC)cc2C1 | inactive
C[N+](C)(C)CCOC(=O)CBr | inactive
